The values below come from PubChem BioAssay (NCI).

This is part of a sample that, as a whole, favours compounds with a hit. Of some 79,000 tested, about 15% had one in any assay. Values without a mark were called inactive. The source made the active and inactive calls. No stated cut-off is given here; in the data, active means growth inhibition above about 70%; inactive means the rest.

Assay [1] is described as follows: NCI Yeast Anticancer Drug Screen. Data for the rad50 strain (AID 155).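 Further: 0% = growth of vehicle-only cultures of the same strain.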 The note with it: S. cerevisiae rad50 strain growth inhibition, active compounds read high. The gist of the method:
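Vehicle-treated cultures provide the reference for the growth inhibition reported for compound-exposed, repair-deficient yeast.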

Assay [2] in a line: NCI Yeast Anticancer Drug Screen. Data for the mec2-1 strain (AID 157). The note with it: S. cerevisiae mec2-1 strain, active compounds read high. The gist of the method:
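Mutant yeast (mec2-1) grown with compound; growth inhibition relative to vehicle control reported.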

Assay [3] can be described thus: NCI Yeast Anticancer Drug Screen. Data for the sgs1 mgt1 strain (AID 161).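 Further: 0% = growth of cultures given vehicle only.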 The note with it: S. cerevisiae sgs1 mgt1 strain, active compounds read high. An outline of the steps:
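This yeast growth screen uses a strain with defined DNA-repair lesions; compound-treated growth is compared with vehicle-treated growth.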

The nature of assay [4]: NCI Yeast Anticancer Drug Screen. Data for the cln2 rad14 strain (AID 165).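 Further: 0% = growth equal to vehicle treated cultures.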 The note with it: S. cerevisiae cln2 rad14 strain, active compounds read high. An outline of the steps:
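Readout is yeast growth inhibition versus vehicle-treated controls, using a strain with cln2 and rad14 alterations exposed to compound.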

Assay [5] is described as follows: NCI Yeast Anticancer Drug Screen. Data for the bub3 strain (AID 167). The note with it: S. cerevisiae bub3 mutant strain, active compounds read high. The gist of the method: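 Mutant yeast screening strain plus compound; vehicle-treated cultures serve as the 0% inhibition reference.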
A short description of assay [6]: NCI Yeast Anticancer Drug Screen. Data for the mlh1 rad18 strain (AID 175). The note with it: S. cerevisiae mlh1 rad18 strain growth inhibition, active compounds read high. An outline of the steps:
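Genetically defined yeast (DNA repair-deficient) exposed to compounds; growth inhibition determined relative to vehicle.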

Setting [7] is: at 5.0 µM (retest, dose inferred, filed as 0.5).
The mark [8] stands for this setting: at 50.0 µM (retest, dose inferred, filed as 5.0).

Turning to `COc1ccc(NS(=O)(=O)c2ccc(N=Cc3c4ccccc4nc4cc(Cl)ccc34)cc2)nn1`, the growth inhibition in assay [1] (setting [7]) is 23%; in assay [1] (setting [8]), -9%; in assay [1] (at 50.0 µM), 94.2% (active); in assay [2] (setting [7]) it was 14%; in assay [2] (setting [8]), -5%; in assay [2] (at 50.0 µM), 91.8% (active). Also, the growth inhibition in assay [3] (setting [7]) was 17%; in assay [3] (setting [8]), -8%; in assay [3] (at 50.0 µM), 95.6% (active); in assay [4] (setting [7]) it was 5%; in assay [4] (setting [8]), -6%; in assay [4] (at 50.0 µM), 36.9%. For the same compound, the growth inhibition in assay [5] (setting [7]) is 22%; in assay [5] (setting [8]), -4%; in assay [5] (at 50.0 µM), 52.2%; in assay [6] (setting [7]) it was 13%; in assay [6] (setting [8]) it was -4%; in assay [6] (at 50.0 µM) it was 95.8% (active).
Regarding `c1cc2ccc1C1NCCCN1CCN1CCCNC1c1ccc(cc1)C1NCCCN1CCN1CCCNC21` (stereo not given), the growth inhibition is 3% in assay [1] (setting [7]); -11% in assay [1] (setting [8]); -8.3% in assay [1] (at 50.0 µM); -19% in assay [2] (setting [7]); -2% in assay [2] (setting [8]); -22.6% in assay [2] (at 50.0 µM). The growth inhibition was -14% in assay [3] (setting [7]); 3% in assay [3] (setting [8]); -2% in assay [3] (at 50.0 µM); -25% in assay [4] (setting [7]); -8% in assay [4] (setting [8]); 53.2% in assay [4] (at 50.0 µM). Besides, the growth inhibition was -1% in assay [5] (setting [7]); -1% in assay [5] (setting [8]); 4.1% in assay [5] (at 50.0 µM); -28% in assay [6] (setting [7]); -14% in assay [6] (setting [8]); -31.4% in assay [6] (at 50.0 µM).
For the compound `CC1OC(CC(=O)O)Cc2c1c(O)c1c(O)cc(-c3cc(=O)c4c(=O)c5c(c(=O)c=4c3=O)CC(CC(=O)O)OC5C)c(O)c1c2O` (stereo not given), the growth inhibition in assay [1] (setting [7]) was -3%; in assay [1] (setting [8]), 6%; in assay [1] (at 50.0 µM), -7.4%; in assay [2] (setting [7]), 3%; in assay [2] (setting [8]), 2%; in assay [2] (at 50.0 µM), 7.35%. For the same compound, the growth inhibition in assay [3] (setting [7]) is -1%; in assay [3] (setting [8]), 2%; in assay [3] (at 50.0 µM), 54.4%; in assay [4] (setting [7]), 1%; in assay [4] (setting [8]) it was 29%; in assay [4] (at 50.0 µM) it was -24.4%. Moreover, the growth inhibition in assay [5] (setting [7]) is 22%; in assay [5] (setting [8]) it was 14%; in assay [5] (at 50.0 µM), 11.3%; in assay [6] (setting [7]), 0%; in assay [6] (setting [8]), 2%; in assay [6] (at 50.0 µM), 15.7%.
In the case of `CCCCCCCCCSC(=S)N(C)NC(=O)c1ccccn1`, the growth inhibition in assay [1] (setting [7]) is 14%; in assay [1] (setting [8]) it was 70% (active); in assay [1] (at 50.0 µM), 89% (active); in assay [2] (setting [7]), 6%; in assay [2] (setting [8]), 81% (active); in assay [2] (at 50.0 µM), 94% (active). The growth inhibition was 4% in assay [3] (setting [7]); 82% (active) in assay [3] (setting [8]); 93.8% (active) in assay [3] (at 50.0 µM); -3% in assay [4] (setting [7]); 71% (active) in assay [4] (setting [8]); 92.1% (active) in assay [4] (at 50.0 µM). In addition, the growth inhibition in assay [5] (setting [7]) is -7%; in assay [5] (setting [8]) it was 78% (active); in assay [5] (at 50.0 µM), 92% (active); in assay [6] (setting [7]), 8%; in assay [6] (setting [8]), 85% (active); in assay [6] (at 50.0 µM) it was 93.7% (active).
Regarding `O=c1c2[nH]c3cccc(Cl)c3c2cnn1-c1ccc(F)cc1`, the growth inhibition in assay [1] (setting [7]) was 4%; in assay [1] (setting [8]), 47%; in assay [1] (at 50.0 µM), 96.7% (active); in assay [2] (setting [7]), 2%; in assay [2] (setting [8]), 74% (active); in assay [2] (at 50.0 µM), 97.2% (active). Moreover, the growth inhibition was 9% in assay [3] (setting [7]); 35% in assay [3] (setting [8]); 96.6% (active) in assay [3] (at 50.0 µM); 2% in assay [4] (setting [7]); 85% (active) in assay [4] (setting [8]); 94.5% (active) in assay [4] (at 50.0 µM). The growth inhibition in assay [5] (setting [7]) was 2%; in assay [5] (setting [8]), 53%; in assay [5] (at 50.0 µM), 98% (active); in assay [6] (setting [7]), -2%; in assay [6] (setting [8]), 79% (active); in assay [6] (at 50.0 µM), 97% (active).
Consider `CNc1ccc(F)cc1SSc1cc(F)ccc1NC`, for which the growth inhibition in assay [1] (setting [7]) was 97% (active); in assay [1] (setting [8]), 98% (active); in assay [1] (at 50.0 µM), 99% (active); in assay [2] (setting [7]) it was 94% (active); in assay [2] (setting [8]), 99% (active); in assay [2] (at 50.0 µM), 99.5% (active). Besides, the growth inhibition in assay [3] (setting [7]) was 95% (active); in assay [3] (setting [8]), 99% (active); in assay [3] (at 50.0 µM) it was 99.4% (active); in assay [4] (setting [7]), 10%; in assay [4] (setting [8]), 99% (active); in assay [4] (at 50.0 µM), 99% (active). Further, the growth inhibition in assay [5] (setting [7]) was 38%; in assay [5] (setting [8]), 99% (active); in assay [5] (at 50.0 µM), 99.2% (active); in assay [6] (setting [7]) it was 97% (active); in assay [6] (setting [8]), 99% (active); in assay [6] (at 50.0 µM), 99.2% (active).
For the compound `COC1=CC(=O)c2ncccc2C1=O`, the growth inhibition was 13% in assay [1] (setting [7]); 92% (active) in assay [1] (setting [8]); 91.8% (active) in assay [1] (at 50.0 µM); 6% in assay [2] (setting [7]); 83% (active) in assay [2] (setting [8]); 78.5% (active) in assay [2] (at 50.0 µM). In addition, the growth inhibition was 8% in assay [3] (setting [7]); 81% (active) in assay [3] (setting [8]); 84.8% (active) in assay [3] (at 50.0 µM); -3% in assay [4] (setting [7]); 93% (active) in assay [4] (setting [8]); 89.2% (active) in assay [4] (at 50.0 µM). Moreover, the growth inhibition is 2% in assay [5] (setting [7]); 81% (active) in assay [5] (setting [8]); 46.6% in assay [5] (at 50.0 µM); 9% in assay [6] (setting [7]); 93% (active) in assay [6] (setting [8]); 95.1% (active) in assay [6] (at 50.0 µM).
`COc1cc(/C=C/C(=O)c2ccc(O)c(OC)c2)ccc1O`: the growth inhibition in assay [1] (setting [7]) is 20%; in assay [1] (setting [8]), 38%; in assay [1] (at 50.0 µM), 14%; in assay [2] (setting [7]), 16%; in assay [2] (setting [8]), 29%; in assay [2] (at 50.0 µM), 47.8%. Also, the growth inhibition in assay [3] (setting [7]) is 9%; in assay [3] (setting [8]) it was 26%; in assay [3] (at 50.0 µM), 54%; in assay [4] (setting [7]), 8%; in assay [4] (setting [8]), 27%; in assay [4] (at 50.0 µM), 34.2%. For the same compound, the growth inhibition in assay [5] (setting [7]) is 17%; in assay [5] (setting [8]) it was 67%; in assay [5] (at 50.0 µM) it was 56.1%; in assay [6] (setting [7]) it was 18%; in assay [6] (setting [8]) it was 31%; in assay [6] (at 50.0 µM), 6.6%.
Consider `COC(=O)C1(Cc2ccc3c(c2)CCC3)Cc2ccc3c(c2C1O)CCC3` (stereo not given), for which the growth inhibition is -2% in assay [1] (setting [7]); 94% (active) in assay [1] (setting [8]); 94.6% (active) in assay [1] (at 50.0 µM); -1% in assay [2] (setting [7]); 96% (active) in assay [2] (setting [8]); 94.3% (active) in assay [2] (at 50.0 µM). Besides, the growth inhibition in assay [3] (setting [7]) is 15%; in assay [3] (setting [8]) it was 97% (active); in assay [3] (at 50.0 µM), 89.9% (active); in assay [4] (setting [7]), -4%; in assay [4] (setting [8]) it was 94% (active); in assay [4] (at 50.0 µM), 85% (active). For the same compound, the growth inhibition in assay [5] (setting [7]) is -1%; in assay [5] (setting [8]), 95% (active); in assay [5] (at 50.0 µM), 93.7% (active); in assay [6] (setting [7]), 4%; in assay [6] (setting [8]) it was 94% (active); in assay [6] (at 50.0 µM), 85.3% (active).
Take `CCCCCCCCCCCC(=O)OCC1CO1` (stereo not given): the growth inhibition in assay [1] (setting [7]) is -6%; in assay [1] (setting [8]) it was -26%; in assay [1] (at 50.0 µM), -11.7%; in assay [2] (setting [7]) it was -13%; in assay [2] (setting [8]) it was -8%; in assay [2] (at 50.0 µM), -4.65%. Further, the growth inhibition is 6% in assay [3] (setting [7]); 1% in assay [3] (setting [8]); 24.6% in assay [3] (at 50.0 µM); 29% in assay [4] (setting [7]); -55% in assay [4] (setting [8]); 34% in assay [4] (at 50.0 µM). Besides, the growth inhibition in assay [5] (setting [7]) was 9%; in assay [5] (setting [8]), -44%; in assay [5] (at 50.0 µM), -6.5%; in assay [6] (setting [7]), -16%; in assay [6] (setting [8]) it was 3%; in assay [6] (at 50.0 µM), -11.4%.
